# Test results taken from PubChem BioAssay.
# Assay: probe aEGFR binding to arrayed compounds – biochemical, biotinylated probe, 635/667 nm fluorescence, primary screen (AID 1097);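 note: probe is a biotinylated anti-EGFR antibody binding compounds printed on slides; score combines fluorescence near 667 nm and signal to noise of each spot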
# Conditions: small-molecule microarray, higher = more signal
row,SMILES,composite z-score
1,CC[C@@H](O[Si](C#C[Si](C(C)C)(C(C)C)C(C)C)(C(C)C)C(C)C)c1cn(Cc2cccc(Cl)c2)nn1,-0.113
2,COC(=O)C1=CC(c2ccc(CO)cc2)=CC(C2CC2)N(Cc2cc3c(cc2Br)OCO3)C=C1C(=O)OC (stereo unspecified),0.46
3,O=C(NCCN1CCOCC1)[C@@H]1c2ccccc2C(=O)N(CC23CC4CC(CC(C4)C2)C3)[C@H]1c1ccc(CO)cc1,0.0353
4,COCCCNC(=O)[C@@]1(CCC(=O)OC(C)(C)C)N=C(c2ccc(OCCCO)cc2)O[C@H]1c1ccccc1,0.0682
5,CN1C2C=C(c3ccc(CO)cc3)C(C3C(=O)N(C(N)=O)C(=O)C32)C1C1CC1 (stereo unspecified),-0.201
6,N#Cc1ccc(NN2C(C(O)c3ccc(B(O)O)cc3)C=CC3CN(c4ccccc4)C(=O)C32)cc1 (stereo unspecified),-0.0828
